In all, about 16,000 compounds went through this assay and about 5,700 (36%) were called active. Inconclusive results (about 24%) are left out. Some of the results follow. Values without a mark were called inactive. The call rests on the fitted dose curve; in most records, active means well fitted curve in the direction sought with a large enough effect; inconclusive means small, poorly fitted or top-dose-only effect, or effect the other way; inactive means no such curve, though single readings can be large or run the other way.
The compounds below were run against Cytochrome P450 1A2 (Homo sapiens) (UniProt P05177) (assay: Cytochrome panel assay with activity outcomes). Conditions: recombinant CYP, pro-luciferin dealkylation, luminescence, p450-cyp1a2; series mostly up to 57.1 µM; activity, negative = inhibition: at the top concentration.
Sequence of Cytochrome P450 1A2 (Homo sapiens) (P05177 whole entry, looked up): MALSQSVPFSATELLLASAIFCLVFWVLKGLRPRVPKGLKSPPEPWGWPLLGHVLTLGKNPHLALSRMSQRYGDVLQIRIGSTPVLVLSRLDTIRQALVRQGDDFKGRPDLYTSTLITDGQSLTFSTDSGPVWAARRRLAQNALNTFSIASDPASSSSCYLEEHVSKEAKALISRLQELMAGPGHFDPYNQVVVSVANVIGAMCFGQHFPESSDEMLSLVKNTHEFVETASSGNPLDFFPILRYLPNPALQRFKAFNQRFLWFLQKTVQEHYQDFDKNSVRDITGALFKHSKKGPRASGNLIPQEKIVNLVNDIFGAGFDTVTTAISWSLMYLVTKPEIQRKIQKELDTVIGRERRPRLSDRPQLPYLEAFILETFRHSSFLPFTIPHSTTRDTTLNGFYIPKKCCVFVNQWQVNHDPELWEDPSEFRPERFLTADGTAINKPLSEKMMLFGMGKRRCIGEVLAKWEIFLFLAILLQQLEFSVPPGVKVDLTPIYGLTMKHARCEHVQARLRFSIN
On the % scale 0 is the no-effect control and ±100 the full control effect.

Structure (SMILES) | activity, negative = inhibition | AC50
O=C(O)c1ccccc1-c1ccccc1C(=O)Nc1ccccc1 | -5.42% | –
Cc1cccc(NC(=O)CSc2nc3nc(C)cc(C)c3c(=O)[nH]2)c1 | – | 2 µM (active)
COC(=O)[C@@]1(Cc2ccccc2)[C@@H]2C(=CC(=O)[C@H]2CC(=O)C(=O)N(C)C)CN1C(=O)c1ccccc1 | -12.1% | –
C[C@@]12C[C@H](O)[C@@H]3[C@H](CCC4=CC(=O)CC[C@]43C)[C@H]1CC[C@@H]2c1csc(N)n1 | -9.78% [at 2.29 µM] | –
CN(C)c1ncc2nc(CCc3ccccc3)c(=O)n(Cc3ccc(F)cc3)c2n1 | – | 10 µM (active)
CCC(NC(=O)c1ccccc1NC(=O)c1ccco1)C(=O)NC1CCCCC1 (stereo not drawn) | -16.4% | –
O=c1c(-c2ccccc2)nc2cncnc2n1Cc1ccccc1Cl | – | 2 µM (active)
OC(CN1CCCCC1)CN1CCCCC1 | -1% | –
CCCNC(=O)OC[C@H]1O[C@@H](CCO/N=C\[C@@H](NS(=O)(=O)c2ccc(C)cc2)[C@H](C)/C=C\CC(=O)OC)C=C[C@@H]1Oc1ccc(OC)cc1 | 2.17% [at 11.4 µM] | –
CCOC(=O)CCN1C(=O)[C@H]2[C@H]3[C@H](O)[C@H](O)C/C(=N/OC[C@@H](O)COCc4ccco4)[C@@H]3CC[C@@H]2C1=O | -1.07% [at 11.4 µM] | –
Cc1noc(C)c1C(=O)N1CCC2(CCCN(c3ccncc3)C2)CC1 | 7.42% | –
CCOC(=O)c1c(NC(=O)c2ccc(N3CCOCC3)c([N+](=O)[O-])c2)sc(C)c1C | 2.45% | –
Clc1cccc(Nc2ncnc3ccc(Br)cc23)c1 | – | 0.562 µM (active)
O=S(=O)(O)c1ccc(N=Nc2ccccc2)cc1 | -5.18% [at 11.4 µM] | –
N#CCCn1c(=O)c(-c2cc(F)cc(F)c2)nc2cnc(OCc3ccccc3)nc21 | – | 6.31 µM (active)
S=c1[nH]nc(-c2ccncc2)n1CC1CCCO1 (stereo not drawn) | -22.4% | –
c1ccc2c(c1)CCCc1cc(NCCN3CCOCC3)nnc1-2 | -10.5% [at 25.6 µM] | –
Cn1c(=S)c2[nH]c(SCCCc3ccccc3)nc2n(C)c1=O | – | 3.16 µM (active)
Cc1nc(-c2cccnc2)sc1C(=O)Nc1ccc(Cl)cc1 | – | 2.51 µM (active)
CCCCN=C1N/C(=C\c2ccco2)C(=O)N1c1ccccc1 | – | 2 µM (active)
Fc1ccc2nc(Nc3nc4c(s3)CCCC4)sc2c1 | – | 1.58 µM (active)
CCCC[C@@H]1C[C@H]1C(NC(=O)c1ccccc1)c1ccccc1 (stereo partly drawn) | – | 2.51 µM (active)
Cc1nc2cnc(Nc3ccccc3)nc2n(C)c1=O | – | 1.26 µM (active)
CCOc1nc(N=C(N)N)nc2c(C)cccc12 | – | 0.178 µM (active)
N[C@@H](C(=O)O)c1ccc(C(=O)O)cc1 | 3.94% | –

Structure (SMILES) | activity, negative = inhibition | AC50
C=CC[C@@H](C(=O)O)c1ccccc1 | 0.428% [at 11.4 µM] | –
O=C(O)/C=C/C(=O)Nc1ccc(F)cc1F | 20.4% | –
C[C@@H]1NCC[C@H](CC(=O)O)[C@H]1CC(=O)O | -6.87% [at 11.4 µM] | –
COCCn1c(=O)c(C)nc2cnc(N3CCNCC3)nc21 | – | 10 µM (active)
CCOC(=O)c1c(NC(=O)Nc2ccccc2)sc(C)c1C | – | 3.55 µM (active)
COc1cnc(SCc2ccc(Cl)cc2)nc1Cl | – | 12.6 µM (active)
CC(=O)Nc1c(S(=O)(=O)c2ccccc2)c2nc3ccccc3nc2n1Cc1ccccc1 | -16% | –
CC(C)C(=O)Nc1ccc(C(=O)NNC(=O)C(c2ccccc2)c2ccccc2)cc1 | -16.1% | –
c1ccc2oc(C3=NCCN3)cc2c1 | – | 5.01 µM (active)
Cc1ccc(C)c(CN2C(=O)C3CCCN3c3ccc(C#N)cc32)c1 (stereo not drawn) | – | 12.6 µM (active)
Cn1c(=O)c2c(nc(Cc3ccccc3)n2CC(=O)O)n(C)c1=O | -13.2% [at 2.29 µM] | –
c1ccc(C[C@@H](Nc2cccnc2)c2ccccc2)cc1 | – | 0.2 µM (active)
NC(N)=NC[C@@H]1CCCCCCN1 | -17.8% [at 11.4 µM] | –
CCCC[C@@H]1C[C@H]1C(NC(=O)c1ccc(-c2ccccc2)cc1)c1ccc(-c2ccccc2)cc1 (stereo partly drawn) | 0.142% | –
CCCCNC(=O)[C@@H]1Cc2ccccc2N1C(=O)[C@H](N)CC | – | 20 µM (active)
COc1cc(C)c(Br)cc1S(=O)(=O)NCc1ccccc1 | – | 10 µM (active)
Cc1cc(N2C(=O)C(O)=C(C(=O)c3cccs3)C2c2cccc(O)c2)no1 (stereo not drawn) | -1.3% | –
COc1c(N2CCN(C(=S)Nc3ccc(F)cc3)C(C)C2)c(F)cc2c(=O)c(C(=O)O)cn(C3CC3)c12 (stereo not drawn) | -10.8% | –
COC(=O)N1CCC2(CCCN(Cc3nccs3)C2)CC1 | -13.7% | –
COc1ccc(C(=O)N2CCC3(CCN(C)CC3)CC2)cc1 | -19.3% | –
CC(=O)OC[C@@H]1O[C@H](C/C=N\O[C@@H](C)CN2CCCc3nc(C)c(C)cc32)C=C[C@@H]1OC(C)=O | -4.85% [at 11.4 µM] | –
CCOC(=O)CSc1n[nH]c(NC(=O)c2ccccc2)n1 | – | 10 µM (active)
[Li+] | -2.16% | –
FC(F)(F)c1ccccc1-c1nccc(N2CCNCC2)n1 | – | 10 µM (active)
Cc1cccc(N(NC(=O)C(C)(C)O)C(=O)c2ccccc2)c1 | -6.27% | –

Structure (SMILES) | activity, negative = inhibition | AC50
COc1ccc(CN2CCN(C(=O)CC(C)C)CC2)c(OC)c1OC | 23.3% | –
O=C(Nc1cccc(C(F)(F)F)c1)N(Cc1ccc(Cl)cc1)CC(O)C(F)(F)F (stereo not drawn) | – | 12.6 µM (active)
O=C(Cc1ccc2c(c1)CCCC2)Nc1ccccc1Br | – | 11.2 µM (active)
COc1ccc(-n2c(C)n[nH]c2=O)cc1OC | -13.2% | –
Cc1ccc(S(=O)(=O)/N=C(/Nc2c(C)n(C)n(-c3ccccc3)c2=O)c2ccc(Cl)cc2)cc1 | -18.4% | –
COn1c(SCc2ccc(C)cc2C)nc2ccccc2c1=O | – | 8.91 µM (active)
Cc1cccc(C(=O)NC2CCN(C(=O)N3CCOCC3)CC2)c1 | -14.5% | –
CCOc1ccc(CCNC(=O)C2CCN(S(=O)(=O)CC)CC2)cc1OCC | -18.3% | –
COc1c2c(nc3ccccc13)O[C@H]([C@@](C)(O)CO)C2 | – | 12.6 µM (active)
CCCCNC(=O)NS(=O)(=O)c1ccc(C(=O)OC(C)C)o1 | -8.46% | –
O=c1c2ccc(Cl)cc2nc(-c2cccc(C(F)(F)F)c2)n1O | – | 1.26 µM (active)
CCN1CCN(c2cc(=O)n(-c3cc(Cl)ccc3C)c(=O)[nH]2)CC1 | -10.1% | –
c1ccc(-c2nc3ccccc3o2)nc1 | – | 0.501 µM (active)
COc1ccc(NC(=O)CN(C)S(=O)(=O)c2ccc(Cl)cc2)c([N+](=O)[O-])c1 | -11.6% | –
COc1ccc(-n2c(CNC(=O)c3cc(OC)c(OC)c(OC)c3)n[nH]c2=S)cc1 | -29.2% | –
Cn1c(/C(C#N)=C(\O)c2ccc(S(=O)(=O)N3CCCCC3)cc2)nc2ccccc21 | -8.63% | –
COc1ccc(Cc2ccccc2C(=O)O)c2ccccc12 | 2.81% [at 2.29 µM] | –
Cc1cc(NC(=O)CSc2n[nH]c(-c3cccs3)n2)no1 | – | 2.51 µM (active)
COc1cc(C(=O)NC(=S)Nc2ccc3oc(=O)ccc3c2)cc(OC)c1OC | -0.189% | –
O=c1c2cc(Br)ccc2[nH]c(=S)n1Cc1cccnc1 | – | 0.251 µM (active)
O=c1oc2c(CN3CCOCC3)c(O)ccc2c2ccccc12 | – | 1.26 µM (active)
COC(=O)c1c(C)[nH]c(O)c1C=Nc1ccc(C(C)C)cc1 | – | 5.62 µM (active)
NC(=O)Cn1c(=O)n(Cc2ccco2)c(=O)c2c3c(sc21)CCCCC3 | – | 4.47 µM (active)
COc1cccc(CSc2nnc(C(F)(F)F)n2Cc2ccc(F)cc2)c1 | – | 11.2 µM (active)
COC(=O)[C@@H]1C[C@H]1[C@@H](NC(=O)c1cnccn1)c1ccccc1 | – | 12.6 µM (active)

Structure (SMILES) | activity, negative = inhibition | AC50
CCCNC(=O)OC[C@H]1O[C@@H](CCO/N=C2/[C@H]3O[C@@H]3[C@@H](O)[C@H]3[C@H]2CCn2c(=O)n(-c4ccccc4)c(=O)n23)C=C[C@@H]1Oc1ccc(OC)cc1 | -12.7% [at 11.4 µM] | –
CCN(CC)C(=O)Cn1cnc([N+](=O)[O-])n1 | 5.71% | –
CCS(=O)(=O)N1CCC(C(=O)NCCN2CCN(Cc3ccccc3)CC2)CC1 | -25.8% | –
O=C(N/N=C/c1cccc(F)c1)c1csc2c1CCCC2 | – | 4.47 µM (active)
Cc1ccc(S(=O)(=O)N[C@H](C(=O)Oc2ccc3c(C(F)(F)F)cc(=O)oc3c2)c2ccccc2)cc1 | – | 1.78 µM (active)
O=C(Nn1cnc2ccccc2c1=O)c1ccc(F)cc1Cl | -11.4% | –
COC(=O)C(Cc1c[nH]c2ccccc12)NC(=O)C(C)C (stereo not drawn) | -15.1% | –
Cc1nc(S(=O)(=O)NC2CCCCC2)c(C#N)c(C)c1Cl | – | 10 µM (active)
N#CCCn1c(=O)c(-c2ccc(Cl)cc2)nc2cnc(Oc3cccc(Cl)c3)nc21 | -14.7% | –
CC(/C=C/c1ccco1)=N/NC(=O)c1ccccc1Cl | – | 17.8 µM (active)
Cn1c(=O)n(C)c2cc([N+](=O)[O-])c(N3CCN(C(=O)c4ccccc4Cl)CC3)cc21 | 6.96% | –
N#CN(CC(N)=O)c1nc(N2CCCCC2)nc(N2CCCCC2)n1 | – | 2 µM (active)
CC(=O)OC[C@H]1O[C@@H](O/N=C(\C)CCC(=O)OC[C@@H]2O[C@H](C#Cc3ccccc3)C=C[C@@H]2Oc2ccc(C)cc2)[C@H](OC(C)=O)[C@@H](OC(C)=O)[C@H]1OC(C)=O | -5.25% [at 11.4 µM] | –
COC(=O)c1c(-c2cc(OC)c(OC)c(OC)c2)c2ccc(OCc3ccccn3)cc2c(=O)n1-c1ccc(N)cc1 | -16% | –
COc1ccc(COC2OC[C@]3(C)[C@H]4C5=C(CN3C(=O)OC(C)(C)C)[C@H](C)C(CO)C(CO)C5CC[C@@H]24)cc1 (stereo partly drawn) | -11.3% | –
CC1=C(C(N)=O)C(c2ccccc2)n2nc(-c3ccncc3)nc2N1 (stereo not drawn) | – | 14.1 µM (active)
O=C(N/N=C/c1ccc(Br)s1)c1ccccc1[N+](=O)[O-] | – | 14.1 µM (active)
O=[N+]([O-])c1ccc(-c2cnc(SCc3ccccc3Cl)[nH]2)cc1 | – | 6.31 µM (active)
Cc1cccc(N(C)S(=O)(=O)c2ccc3[nH]c(=O)c(=O)[nH]c3c2)c1 | -4.96% | –
CCCCCn1c(CN2CCCCC2C)nc2c1c(=O)n(C)c(=O)n2C (stereo not drawn) | -17% | –
CCNS(=O)(=O)c1ccc(NS(C)(=O)=O)cc1 | -6.6% | –
CC(C)CNC(=O)CCCc1c[nH]c2ccccc12 | – | 14.1 µM (active)
O=C(c1cccc(F)c1)N1CCC2(CC1)CCN(c1ccc(-c3ccccc3)cc1)CC2 | 7.54% | –

From PubChem BioAssay AID1851 (National Center for Advancing Translational Sciences (NCATS), 2009)
